Results on 15 compounds are retold here after PubChem BioAssay (NCI).

Some test systems named below: NCI-H23 lung; NCI-H226 lung; NCI-H322M lung; HOP-62 NSCLC; NCI-H460 lung; HOP-92 NSCLC; A549/ATCC NSCLC; 786-0 renal; COLO 205 colon.
Common to all, as to test: NCI-60 one-dose screen, 48 h (100 = growth as untreated, 0 = no growth, -100 = all killed)
Common to all, as to details: 10 µM unless noted

This is part of a sample that, as a whole, favours compounds with a hit. Of some 83,000 tested, about 20% had one in any assay.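 Method: cells in 96-well plates; compound added at one concentration; 48 h incubation; percent growth measured; values under 10 scored active.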 Unmarked numbers belong to inactive results. Active and inactive are the calls of the source.

On to `COc1ccc(-c2cc(-c3cccnc3)nc(S(=O)(=O)CC(=O)Nc3ccc(C)cc3)c2C#N)cc1OC`, for which the growth in the test on NCI-H23 lung is 85%; in the test with NCI-H226 lung, 94.2%; with NCI-H322M lung it was 91.7%; in the test with HOP-62 NSCLC it was 96.8%; with NCI-H460 lung it was 101%; in the test on HOP-92 NSCLC, 76%. The values for the growth with A549/ATCC NSCLC, in the test on 786-0 renal and in the test on COLO 205 colon were 93.4%, 87.9% and 96.5%, respectively.
As to `NS(=O)(=O)c1ccc(-n2nc(-c3ccc(Br)cc3)ccc2=O)cc1`, the growth is 61.3% [100 µM] in the test on NCI-H23 lung; 79.5% [100 µM] with NCI-H226 lung; 87.7% [100 µM] in the test on NCI-H322M lung; 20% [100 µM] in the test with HOP-62 NSCLC; 67.2% [100 µM] with NCI-H460 lung; -30.5% [100 µM] (active) in the test with HOP-92 NSCLC. For the same compound, the growth in the test on A549/ATCC NSCLC was 58% [100 µM]; in the test on 786-0 renal, 46.7% [100 µM]; in the test with COLO 205 colon it was 80.2% [100 µM].
Regarding `CC1(C)CC2(C)CC(=O)C1C(C(=O)O)C2C(=O)O` (stereo not given), the growth with NCI-H23 lung is 106%; with NCI-H226 lung it was 107%; with NCI-H322M lung it was 104%; in the test on HOP-62 NSCLC, 105%; in the test with NCI-H460 lung it was 112%; with HOP-92 NSCLC, 113%. Besides, the growth in the test with A549/ATCC NSCLC was 109%; with 786-0 renal, 123%; in the test on COLO 205 colon it was 107%.
Take `O=C1C2C(C(=O)N1CC[Se][Se]CCN1C(=O)C3C(C1=O)[C@H]1C=C[C@@H]3C1)[C@H]1C=C[C@@H]2C1` (stereo not given in full): the growth in the test on NCI-H23 lung is -9.33% (active); in the test with NCI-H226 lung, -46.9% (active); in the test on NCI-H322M lung it was 2.77% (active); in the test with HOP-62 NSCLC, -80.1% (active); in the test on NCI-H460 lung, -14.9% (active); with HOP-92 NSCLC, -74.4% (active). Moreover, the results for the growth in the test with A549/ATCC NSCLC, in the test on 786-0 renal and in the test on COLO 205 colon were -28.4% (active), -84% (active) and -86.6% (active), respectively.
For `O=C1NC(=O)/C(=C/c2ccc(Cl)cc2Cl)N1`, the growth in the test with NCI-H23 lung is 91.2%; in the test with NCI-H226 lung, 99.4%; with NCI-H322M lung, 104%; in the test on HOP-62 NSCLC, 99.1%; in the test on NCI-H460 lung, 109%; with HOP-92 NSCLC, 81.2%. The results for the growth in the test with A549/ATCC NSCLC, in the test on 786-0 renal and in the test with COLO 205 colon were 101%, 109% and 100%, respectively.
As for `COc1cc(/C=C2\CN(S(=O)(=O)c3ccc(C)cc3)C/C(=C\c3cc(CN4CCOCC4)c(O)c(OC)c3)C2=O)cc(CN2CCOCC2)c1O`, the growth is -57.1% (active) in the test with NCI-H23 lung; -40.2% (active) with NCI-H226 lung; -15.6% (active) in the test on NCI-H322M lung; -16% (active) in the test on HOP-62 NSCLC; -46.9% (active) in the test on NCI-H460 lung; -30.3% (active) in the test with HOP-92 NSCLC. The results for the growth in the test with A549/ATCC NSCLC, in the test on 786-0 renal and in the test with COLO 205 colon were 19.4%, -54.3% (active) and -25.5% (active), respectively.
For the compound `CCC(=O)Nc1cc2c(cc1Cl)-c1ccccc1C2`, the growth is 89.1% with NCI-H23 lung; 81.7% with NCI-H226 lung; 106% with NCI-H322M lung; 97.6% in the test on HOP-62 NSCLC; 98.2% with NCI-H460 lung; 76.9% with HOP-92 NSCLC. Besides, the growth with A549/ATCC NSCLC is 94.2%; with 786-0 renal, 91.5%; in the test on COLO 205 colon, 99.4%.
With `COc1cc(C2=NN(C=O)C(c3cccc(Nc4ccnc5cc(Cl)ccc45)c3)C2)cc(OC)c1OC` (stereo not given), the growth with NCI-H23 lung is 77%; in the test on NCI-H226 lung, 68.9%; in the test on NCI-H322M lung, 91.1%; in the test on HOP-62 NSCLC, 73%; in the test on NCI-H460 lung, 83.4%; in the test with HOP-92 NSCLC, 53.9%. Also, the growth in the test with A549/ATCC NSCLC was 61.8%; with 786-0 renal, 65.2%; in the test with COLO 205 colon it was 66.1%.
Regarding `O=C1Nc2ccc(C(=O)O)c(O)c2C1=O`, the growth is 107% in the test with NCI-H23 lung; 104% in the test with NCI-H226 lung; 105% in the test on NCI-H322M lung; 97.4% in the test on HOP-62 NSCLC; 105% with NCI-H460 lung; 97.3% in the test on HOP-92 NSCLC. Further, the values for the growth in the test with A549/ATCC NSCLC, in the test with 786-0 renal and in the test with COLO 205 colon were 96.9%, 109% and 104%, respectively.
Turning to `O=[N+]([O-])c1ccc(NS(=O)(=O)c2ccc(Cl)c(Cl)c2)cc1`, the growth in the test with NCI-H23 lung was 81.5%; in the test on NCI-H226 lung it was 82.5%; with NCI-H322M lung it was 111%; in the test on HOP-62 NSCLC it was 82%; in the test on NCI-H460 lung it was 77.7%; with HOP-92 NSCLC it was -1.71% (active). In addition, the growth in the test on A549/ATCC NSCLC is 75.1%; in the test with 786-0 renal it was 76.5%; in the test with COLO 205 colon, 122%.
As for `O=C(O)C1C(c2ccccc2)c2ccccc2C(O)C1CO` (stereo not given), the growth in the test with NCI-H23 lung is 106%; in the test on NCI-H226 lung, 105%; in the test with NCI-H322M lung, 112%; in the test on HOP-62 NSCLC, 107%; in the test with NCI-H460 lung, 111%; in the test on HOP-92 NSCLC it was 89.1%. For the same compound, the growth in the test on A549/ATCC NSCLC is 111%; in the test with 786-0 renal, 107%; in the test with COLO 205 colon, 99.7%.
Take `Cc1csc(C#Cc2cncc(O)c2)n1`: the growth in the test with NCI-H23 lung was 111%; with NCI-H226 lung it was 109%; in the test with NCI-H322M lung, 113%; in the test on HOP-62 NSCLC, 110%; with NCI-H460 lung, 121%; with HOP-92 NSCLC it was 121%. Besides, the growth was 108% with A549/ATCC NSCLC, 105% with 786-0 renal and 105% in the test with COLO 205 colon.
`CCOC(=O)OCC(=O)[C@@]1(O)CC[C@H]2[C@@H]3CCC4=CC(=O)CC[C@]4(C)[C@H]3[C@@H](O)C[C@@]21C`: the growth in the test on NCI-H23 lung is 111%; with NCI-H226 lung, 70.1%; with NCI-H322M lung, 99.2%; with HOP-62 NSCLC, 98.5%; with NCI-H460 lung it was 102%; in the test with HOP-92 NSCLC, 72.5%. For the same compound, the growth is 74.2% in the test with A549/ATCC NSCLC, 108% in the test on 786-0 renal and 104% in the test on COLO 205 colon.
In the case of `O=c1[nH]c(N2CCC(Cc3ccccc3)CC2)nc2sc3c(c12)CCCC3`, the growth with NCI-H23 lung is 95.9%; in the test on NCI-H226 lung, 92.3%; with NCI-H322M lung, 97.1%; in the test with HOP-62 NSCLC, 94.5%; in the test on NCI-H460 lung, 102%; with HOP-92 NSCLC, 91.2%. In addition, the growth was 77.5% with A549/ATCC NSCLC, 105% in the test on 786-0 renal and 105% in the test on COLO 205 colon.
As for `Cc1cc2c(cc1C)[n+](Cc1ccc3ccccc3c1)cn2Cc1ccc2ccccc2c1`, the growth was -71.8% (active) in the test on NCI-H23 lung; -25.5% (active) in the test on NCI-H226 lung; -8.28% (active) with NCI-H322M lung; -73% (active) in the test on HOP-62 NSCLC; -76.8% (active) in the test on NCI-H460 lung; -80.8% (active) in the test with HOP-92 NSCLC. In addition, the growth is -71.3% (active) with A549/ATCC NSCLC, -88.9% (active) in the test with 786-0 renal and -67.8% (active) in the test on COLO 205 colon.
